Test results published in PubChem BioAssay (NCI).
About 79,000 compounds went through this panel and 15% of them were active in at least one assay; those are over-represented in the sample as a whole. Calls of active or inactive are those of the source. Rule as the data show it: active = growth inhibition above about 70%; inactive = the rest.

Legend:
[1] = NCI Yeast Anticancer Drug Screen. Data for the rad52 strain (AID 147);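 also: 0% = growth of vehicle-treated control cultures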; conditions: S. cerevisiae rad52 mutant growth inhibition, active compounds read high
In short: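 Here a repair-compromised yeast strain receives each compound; its growth is then quantified and normalised to vehicle-only controls.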

[2] = NCI Yeast Anticancer Drug Screen. Data for the wt1 strain (AID 149);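 also: 0% = growth of vehicle-treated wt1 cultures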; conditions: S. cerevisiae wt1 strain (SPY 50644) growth inhibition, active compounds read high
In short: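 Readout: yeast growth inhibition, normalised to vehicle controls, in the wt1 strain exposed to test compounds.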

[3] = NCI Yeast Anticancer Drug Screen. Data for the rad50EPP+ strain (AID 151);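 also: 0% = growth of vehicle-treated control cultures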; conditions: S. cerevisiae rad50 mutant strain, active compounds read high
In short: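 Read-out is yeast growth inhibition relative to vehicle; cells used were the rad50EPP+ strain.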

[4] = NCI Yeast Anticancer Drug Screen. Data for the mgt1 strain (AID 153); conditions: S. cerevisiae mgt1 mutant growth inhibition, active compounds read high
In short: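 Measured: inhibition of mgt1 yeast growth by compound, normalized to vehicle-treated cultures.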

[5] = NCI Yeast Anticancer Drug Screen. Data for the rad50 strain (AID 155);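 also: 0% = growth of vehicle-only cultures of the same strain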; conditions: S. cerevisiae rad50 strain growth inhibition, active compounds read high
In short: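 Compounds were tested on a yeast strain with an engineered DNA damage repair alteration; the reported value is growth inhibition normalised to vehicle treatment.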

[6] = NCI Yeast Anticancer Drug Screen. Data for the mec2-1 strain (AID 157); conditions: S. cerevisiae mec2-1 strain, active compounds read high
In short: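 Using mec2-1 yeast: add compound, measure growth, express inhibition versus vehicle-treated cultures.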

[7] = NCI Yeast Anticancer Drug Screen. Data for the rad14 strain (AID 159);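 also: 0% = growth of vehicle-treated control cultures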; conditions: S. cerevisiae rad14 strain growth inhibition, active compounds read high
In short: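 Compound-treated yeast with a defined DNA-repair lesion; growth inhibition normalised to vehicle-treated cultures.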

[8] = NCI Yeast Anticancer Drug Screen. Data for the sgs1 mgt1 strain (AID 161);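 also: 0% = growth of cultures given vehicle only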; conditions: S. cerevisiae sgs1 mgt1 strain, active compounds read high
In short: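 Yeast cells carrying a defined DNA-repair defect were exposed to test compounds. Growth inhibition was measured relative to vehicle-treated controls.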

[9] = NCI Yeast Anticancer Drug Screen. Data for the CLN2oe strain (AID 163);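 also: 0% = growth of vehicle-only control cultures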; conditions: S. cerevisiae CLN2oe strain, active compounds read high
In short: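 Whole-cell yeast growth assay. A strain engineered for altered cell-cycle control received compound, and inhibition relative to vehicle-treated cultures was recorded.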

[10] = NCI Yeast Anticancer Drug Screen. Data for the cln2 rad14 strain (AID 165);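 also: 0% = growth equal to vehicle treated cultures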; conditions: S. cerevisiae cln2 rad14 strain, active compounds read high
In short: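 Yeast strain cln2 rad14, bearing defects in cell cycle control and DNA repair, serves as the test system; values reflect growth inhibition compared with vehicle.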

[11] = NCI Yeast Anticancer Drug Screen. Data for the bub3 strain (AID 167); conditions: S. cerevisiae bub3 mutant strain, active compounds read high
In short: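 Growth of a checkpoint-deficient yeast mutant is measured after compound exposure. Values represent inhibition relative to vehicle.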

[12] = NCI Yeast Anticancer Drug Screen. Data for the wt2 strain (AID 169);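 also: 0% = growth of vehicle-treated yeast cultures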; conditions: S. cerevisiae wt2 strain growth inhibition, active compounds read high
In short: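 Treated yeast vs. vehicle-treated yeast: growth inhibition determined.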

[13] = NCI Yeast Anticancer Drug Screen. Data for the mlh1 strain (AID 171);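 also: 0% = growth of vehicle-treated control cultures of the same strain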; conditions: S. cerevisiae mlh1 strain growth inhibition, active compounds read high
In short: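 A yeast strain with a defined genetic lesion serves as the test organism. Cultures receive compound or vehicle, and growth is measured.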

[14] = NCI Yeast Anticancer Drug Screen. Data for the mlh1 rad18 strain (AID 175); conditions: S. cerevisiae mlh1 rad18 strain growth inhibition, active compounds read high
In short: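 Steps: expose repair-defective yeast to compound; measure growth; express inhibition against vehicle-treated controls.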

[15] = NCI Yeast Anticancer Drug Screen. Data for the rad18 strain (AID 177); conditions: S. cerevisiae rad18 mutant growth inhibition, active compounds read high
In short: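 Measured value is growth inhibition of a yeast strain bearing a DNA repair alteration, referenced to vehicle-treated cells.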

[16] = at 5.0 µM (retest, dose inferred, filed as 0.5)
[17] = at 50.0 µM (retest, dose inferred, filed as 5.0)

Measured: growth inhibition

Cc1c2c(nc3ccccc13)C(=O)c1cccnc1C2=O
inactive: [1]; at 1.2 µM -10% | [1]; at 3.7 µM 0% | [1]; at 11.0 µM 9% | [2]; at 1.2 µM 2% | [2]; at 3.7 µM 9% | [2]; at 11.0 µM 6% | [2]; at 33.0 µM 17% | [3]; at 1.2 µM -6% | [3]; at 3.7 µM -11% | [3]; at 11.0 µM -2% | [3]; at 33.0 µM 45% | [4]; at 1.2 µM 1% | [4]; at 3.7 µM -1% | [4]; at 11.0 µM -10% | [4]; at 33.0 µM 13% | [5]; at 1.2 µM 9% | [5]; at 3.7 µM 15% | [5]; [16] 57% | [5]; at 11.0 µM 21% | [6]; at 1.2 µM -18% | [6]; at 3.7 µM -10% | [6]; [16] -4% | [6]; at 11.0 µM -13% | [6]; at 33.0 µM 7% | [6]; at 50.0 µM 66.8% | [7]; at 1.2 µM 3% | [7]; at 3.7 µM 3% | [7]; at 11.0 µM 4% | [7]; at 33.0 µM 23% | [8]; [16] 1% | [9]; at 1.2 µM -8% | [9]; at 3.7 µM 1% | [9]; at 11.0 µM 3% | [9]; at 33.0 µM 11% | [10]; [16] -1% | [10]; at 50.0 µM 64% | [11]; at 1.2 µM 5% | [11]; at 3.7 µM 7% | [11]; [16] 12% | [11]; at 11.0 µM -13% | [11]; at 33.0 µM 4% | [12]; at 1.2 µM 3% | [12]; at 3.7 µM -3% | [12]; at 11.0 µM 17% | [12]; at 33.0 µM 20% | [13]; at 1.2 µM 22% | [13]; at 3.7 µM 15% | [13]; at 11.0 µM 20% | [13]; at 33.0 µM 17% | [14]; [16] 19% | [15]; at 1.2 µM -11% | [15]; at 3.7 µM -5% | [15]; at 11.0 µM 0% | [15]; at 33.0 µM 23%
active: [1]; at 33.0 µM 75% | [1]; at 100.0 µM 94% | [2]; at 100.0 µM 81% | [3]; at 100.0 µM 92% | [4]; at 100.0 µM 78% | [5]; at 33.0 µM 78% | [5]; [17] 90% | [5]; at 50.0 µM 77.8% | [5]; at 100.0 µM 94% | [6]; [17] 90% | [6]; at 100.0 µM 83% | [7]; at 100.0 µM 81% | [8]; [17] 78% | [8]; at 50.0 µM 79.2% | [9]; at 100.0 µM 78% | [10]; [17] 72% | [11]; [17] 83% | [11]; at 50.0 µM 75.7% | [11]; at 100.0 µM 83% | [12]; at 100.0 µM 73% | [13]; at 100.0 µM 84% | [14]; [17] 90% | [14]; at 50.0 µM 84% | [15]; at 100.0 µM 90%

CC(C)=CCC/C(C)=C/CN1C(=O)C=CC1=O
active: [1]; at 11.0 µM 99% | [1]; at 33.0 µM 99% | [1]; at 100.0 µM 99% | [2]; at 11.0 µM 100% | [2]; at 33.0 µM 100% | [2]; at 100.0 µM 99% | [3]; at 3.7 µM 86% | [3]; at 11.0 µM 99% | [3]; at 33.0 µM 99% | [3]; at 100.0 µM 99% | [4]; at 11.0 µM 100% | [4]; at 33.0 µM 100% | [4]; at 100.0 µM 100% | [5]; at 11.0 µM 99% | [5]; at 33.0 µM 99% | [5]; [17] 98% | [5]; at 50.0 µM 99.7% | [5]; at 100.0 µM 99% | [6]; at 11.0 µM 99% | [6]; at 33.0 µM 100% | [6]; [17] 99% | [6]; at 50.0 µM 99.7% | [6]; at 100.0 µM 100% | [7]; at 11.0 µM 100% | [7]; at 33.0 µM 100% | [7]; at 100.0 µM 100% | [8]; [17] 99% | [8]; at 50.0 µM 99.5% | [9]; at 11.0 µM 81% | [9]; at 33.0 µM 99% | [9]; at 100.0 µM 99% | [10]; [17] 99% | [10]; at 50.0 µM 99.3% | [11]; at 11.0 µM 99% | [11]; at 33.0 µM 99% | [11]; [17] 99% | [11]; at 50.0 µM 99.4% | [11]; at 100.0 µM 99% | [12]; at 3.7 µM 76% | [12]; at 11.0 µM 100% | [12]; at 33.0 µM 99% | [12]; at 100.0 µM 99% | [13]; at 11.0 µM 98% | [13]; at 33.0 µM 99% | [13]; at 100.0 µM 99% | [14]; [17] 98% | [14]; at 50.0 µM 99.3% | [15]; at 11.0 µM 99% | [15]; at 33.0 µM 99% | [15]; at 100.0 µM 99%
inactive: [1]; at 1.2 µM 9% | [1]; at 3.7 µM 36% | [2]; at 1.2 µM 2% | [2]; at 3.7 µM 29% | [3]; at 1.2 µM 57% | [4]; at 1.2 µM -3% | [4]; at 3.7 µM 18% | [5]; at 1.2 µM 7% | [5]; at 3.7 µM 42% | [5]; [16] 13% | [6]; at 1.2 µM -3% | [6]; at 3.7 µM 17% | [6]; [16] -16% | [7]; at 1.2 µM 14% | [7]; at 3.7 µM 53% | [8]; [16] 36% | [9]; at 1.2 µM -13% | [9]; at 3.7 µM 5% | [10]; [16] -29% | [11]; at 1.2 µM 10% | [11]; at 3.7 µM 37% | [11]; [16] -24% | [12]; at 1.2 µM 24% | [13]; at 1.2 µM -8% | [13]; at 3.7 µM 15% | [14]; [16] 69% | [15]; at 1.2 µM 4% | [15]; at 3.7 µM 32%
